In all, about 33,000 sequences were measured (“E-score (-0.5 to 0.5)”: median about -0.04, highest 2% from about 0.36 on). The full list was thinned out, with the highest values kept by preference.
These sequences were tested against T1, Hmlalpha2 (UniProt P0CY09) (assay: PBM E-score (8-mer binding enrichment) (E-score (-0.5 to 0.5)); higher = stronger / more preferred TF binding). Conditions: protein concentration: 200 nM; construct: GST-full length.
T1 sequence: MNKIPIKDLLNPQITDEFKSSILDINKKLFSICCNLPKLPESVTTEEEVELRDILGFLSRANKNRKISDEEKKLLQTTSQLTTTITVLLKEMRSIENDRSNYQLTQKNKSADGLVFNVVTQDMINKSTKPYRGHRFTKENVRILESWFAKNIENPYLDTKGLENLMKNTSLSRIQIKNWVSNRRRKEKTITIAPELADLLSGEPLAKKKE
Summary of the method: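 Universal all-10-mer Agilent arrays, fresh or stripped once, were converted to double-stranded form by primer extension. GST-tagged yeast transcription factors from PURExpress in vitro transcription/translation, full-length or DNA-binding domain only, were applied at about 100-200 nM and detected with fluorescent anti-GST. After masliner normalisation, the Universal PBM Analysis Suite scored each ungapped eight-base word together with its reverse complement by E-score.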
For AGTGAACA, the “PBM E-score” value was 0.154.
For CCAAGCGC, the “PBM E-score” value was -0.0307.
In the case of CGCGTAGA, the “PBM E-score” value is reported as 0.359.
For CATCTGAG, the “PBM E-score” value was -0.137.
For ATAAACAA, the “PBM E-score” value was 0.323.
In the case of CCGCGTAC, the “PBM E-score” value is reported as 0.266.
GAGTAAAA was tested, and the “PBM E-score” value was 0.237.
With ATGTTAAG the “PBM E-score” value was 0.445.
ACCGTGTG was tested, and the “PBM E-score” value was 0.113.
In the case of ACAACATA, the “PBM E-score” value is reported as 0.382.
With AAGATCCG the “PBM E-score” value was -0.207.
ATTTACAC was tested, and the “PBM E-score” value was 0.479.
AAACGGTG was tested, and the “PBM E-score” value was 0.0442.
For ATACCTGA, the “PBM E-score” value was 0.0295.
For ACACGGTC, the “PBM E-score” value was 0.397.
With ACTTACAT the “PBM E-score” value was 0.43.
For AAACCGAG, the “PBM E-score” value was -0.204.
In the case of AATACGCG, the “PBM E-score” value is reported as 0.399.
CATACACA was tested, and the “PBM E-score” value was 0.336.
For ATCAACAA, the “PBM E-score” value was 0.306.
In the case of TATAACGA, the “PBM E-score” value is reported as 0.176.
In the case of AGTGTTAC, the “PBM E-score” value is reported as 0.221.
AATGTAGA was tested, and the “PBM E-score” value was 0.301.
For CACGTGTA, the “PBM E-score” value was 0.444.
In the case of ACATGTTG, the “PBM E-score” value is reported as 0.45.
In the case of TGCACGAA, the “PBM E-score” value is reported as 0.122.
For CCATCGCC, the “PBM E-score” value was -0.261.
GGTGTAAC was tested, and the “PBM E-score” value was 0.288.
AAACATGG was tested, and the “PBM E-score” value was 0.349.
In the case of ACCGACTG, the “PBM E-score” value is reported as -0.317.
AATCCGGT was tested, and the “PBM E-score” value was -0.0356.
In the case of CATACCAA, the “PBM E-score” value is reported as 0.141.
For ATTTAACC, the “PBM E-score” value was 0.0603.
In the case of CATGTCAA, the “PBM E-score” value is reported as 0.44.
CAACACAC was tested, and the “PBM E-score” value was 0.349.
For CATGTCGG, the “PBM E-score” value was 0.265.
With ATACATCA the “PBM E-score” value was 0.334.
ATACGTAT was tested, and the “PBM E-score” value was 0.308.
AGAGCTCC was tested, and the “PBM E-score” value was -0.252.
CTTAACCC was tested, and the “PBM E-score” value was -0.0467.
For CCATTACG, the “PBM E-score” value was 0.13.
For TTATGCAA, the “PBM E-score” value was 0.11.
In the case of GAGGTTAC, the “PBM E-score” value is reported as 0.0883.
In the case of ATCTACAA, the “PBM E-score” value is reported as 0.307.
For TTCTTCAA, the “PBM E-score” value was 0.0864.
ACCCGACC was tested, and the “PBM E-score” value was -0.145.
With AGGAGATG the “PBM E-score” value was -0.157.
For ACGCGTAC, the “PBM E-score” value was 0.345.
In the case of CACGTTAA, the “PBM E-score” value is reported as 0.376.
In the case of ACATGTTA, the “PBM E-score” value is reported as 0.461.
In the case of AAAGCCAT, the “PBM E-score” value is reported as 0.0384.
In the case of TCGCGTAA, the “PBM E-score” value is reported as 0.45.
CGAAGAAG was tested, and the “PBM E-score” value was -0.0393.
ACATGAGA was tested, and the “PBM E-score” value was 0.406.
With GGCCTACC the “PBM E-score” value was -0.247.
With GAAATGTA the “PBM E-score” value was 0.0891.
CAACACGG was tested, and the “PBM E-score” value was 0.386.
In the case of GTTTGACA, the “PBM E-score” value is reported as 0.303.
With ATCAACAG the “PBM E-score” value was 0.136.
CGCTCTCA was tested, and the “PBM E-score” value was -0.165.
In the case of GATCTTTA, the “PBM E-score” value is reported as 0.131.
For AGCTGCAG, the “PBM E-score” value was -0.168.
ATTGTTGG was tested, and the “PBM E-score” value was 0.151.
With ACCATGAT the “PBM E-score” value was -0.0585.
For ATTAACTC, the “PBM E-score” value was 0.216.
With ACAGATGC the “PBM E-score” value was -0.0548.
With TCTGTACA the “PBM E-score” value was 0.258.
With ATGTATAA the “PBM E-score” value was 0.395.
For AAGTAGAG, the “PBM E-score” value was 0.018.
With ATGGTCGA the “PBM E-score” value was -0.0159.
In the case of AGTGTTCG, the “PBM E-score” value is reported as 0.089.
For ATGAGGCG, the “PBM E-score” value was -0.102.
In the case of CAACACCA, the “PBM E-score” value is reported as 0.207.
AATACAAT was tested, and the “PBM E-score” value was 0.249.
In the case of TGACCAAA, the “PBM E-score” value is reported as -0.0837.
For CACGTGTC, the “PBM E-score” value was 0.25.
In the case of ATTATGTA, the “PBM E-score” value is reported as 0.415.
CTAACATA was tested, and the “PBM E-score” value was 0.273.
With CTTATGCA the “PBM E-score” value was 0.135.
For AACGTGTA, the “PBM E-score” value was 0.455.
In the case of CTACTACA, the “PBM E-score” value is reported as 0.304.
For GTATGTCA, the “PBM E-score” value was 0.352.
With GTGAAGAA the “PBM E-score” value was 0.181.
In the case of CTAATTAC, the “PBM E-score” value is reported as 0.362.
In the case of GCGTAATA, the “PBM E-score” value is reported as 0.373.
For ACTCGGGG, the “PBM E-score” value was -0.134.
For ATATTACA, the “PBM E-score” value was 0.439.
With CTATGTAC the “PBM E-score” value was 0.401.
AAGGATCT was tested, and the “PBM E-score” value was -0.17.
In the case of GTTGAGCA, the “PBM E-score” value is reported as 0.111.
CACCGGGC was tested, and the “PBM E-score” value was -0.256.
With ATCTGAGC the “PBM E-score” value was -0.0204.
AGTAATAA was tested, and the “PBM E-score” value was 0.257.
In the case of ATGAGAAA, the “PBM E-score” value is reported as 0.0401.
With ACGTGTAC the “PBM E-score” value was 0.382.
With CATGAGTC the “PBM E-score” value was 0.175.
In the case of ATTGTAAG, the “PBM E-score” value is reported as 0.0623.
With AATCATGG the “PBM E-score” value was 0.0457.
With GGTACACA the “PBM E-score” value was 0.246.
For TGTAACAA, the “PBM E-score” value was 0.384.
ACAGCCGG was tested, and the “PBM E-score” value was -0.073.
With GTAATGTA the “PBM E-score” value was 0.413.
GGTTTATA was tested, and the “PBM E-score” value was 0.101.
In the case of GTAACACA, the “PBM E-score” value is reported as 0.324.
For CCATCTAC, the “PBM E-score” value was 0.0186.
CATTACAA was tested, and the “PBM E-score” value was 0.411.
In the case of GGTGTTTA, the “PBM E-score” value is reported as 0.112.
In the case of AGGGAGGC, the “PBM E-score” value is reported as -0.339.
ATCGCTCG was tested, and the “PBM E-score” value was -0.128.
In the case of AACGTAAT, the “PBM E-score” value is reported as 0.379.
In the case of CTTGTTCC, the “PBM E-score” value is reported as -0.0361.
ATCCTAAT was tested, and the “PBM E-score” value was -0.0163.
AAGTAGTC was tested, and the “PBM E-score” value was 0.0858.
For CAATATAC, the “PBM E-score” value was 0.131.
With CTTACACC the “PBM E-score” value was 0.0787.
For GCTCAACC, the “PBM E-score” value was -0.147.
CTGTTTTC was tested, and the “PBM E-score” value was 0.036.
For CTGGAAAG, the “PBM E-score” value was -0.217.
CCATGACA was tested, and the “PBM E-score” value was 0.0453.
In the case of CCCAAACG, the “PBM E-score” value is reported as -0.123.
For GCTGTACA, the “PBM E-score” value was 0.154.
With ATTATAGA the “PBM E-score” value was 0.0519.
With GTTTTTAA the “PBM E-score” value was 0.279.
With TGTAGGAA the “PBM E-score” value was 0.226.
With GCATTACA the “PBM E-score” value was 0.428.
GTAAAAAC was tested, and the “PBM E-score” value was 0.385.
CTTACAAA was tested, and the “PBM E-score” value was 0.232.
In the case of AGAGATAG, the “PBM E-score” value is reported as -0.0703.
For TCATGTCA, the “PBM E-score” value was 0.359.
With TCTACAGA the “PBM E-score” value was 0.133.
ACGTGTGA was tested, and the “PBM E-score” value was 0.229.
With ATGTAAAC the “PBM E-score” value was 0.483.
With AGTTTACG the “PBM E-score” value was 0.278.
CCACATGA was tested, and the “PBM E-score” value was 0.109.
With ACCAGAGA the “PBM E-score” value was -0.144.
In the case of ATGCGTTG, the “PBM E-score” value is reported as 0.205.
For AGGTGTAG, the “PBM E-score” value was 0.0925.
With AACTACAC the “PBM E-score” value was 0.42.
In the case of AACCCTAC, the “PBM E-score” value is reported as -0.0838.
In the case of CGGTTACG, the “PBM E-score” value is reported as 0.0305.
For CCCCTGTC, the “PBM E-score” value was -0.152.
In the case of ACATTACT, the “PBM E-score” value is reported as 0.303.
TAGTCGCA was tested, and the “PBM E-score” value was -0.085.
AAGTTAAC was tested, and the “PBM E-score” value was 0.303.
GCAAAGAC was tested, and the “PBM E-score” value was -0.121.
In the case of CGACATGA, the “PBM E-score” value is reported as 0.319.
In the case of CATTCTCG, the “PBM E-score” value is reported as -0.0595.
AAACGCTC was tested, and the “PBM E-score” value was -0.144.
AGAACCAT was tested, and the “PBM E-score” value was 0.116.
For TGTAATAA, the “PBM E-score” value was 0.45.
In the case of CGTTTAGA, the “PBM E-score” value is reported as -0.00881.
ACAATTAC was tested, and the “PBM E-score” value was 0.376.
With GCTACACA the “PBM E-score” value was 0.323.
In the case of TCTACACA, the “PBM E-score” value is reported as 0.445.
ACATGCCA was tested, and the “PBM E-score” value was 0.397.
CCATTGCG was tested, and the “PBM E-score” value was -0.262.
In the case of GTACATAC, the “PBM E-score” value is reported as 0.362.
With CACGCGTA the “PBM E-score” value was 0.277.
For CTGCCAGC, the “PBM E-score” value was -0.238.
CCTACACC was tested, and the “PBM E-score” value was -0.00672.
For AGACCTGC, the “PBM E-score” value was -0.0816.
With CCATGATA the “PBM E-score” value was -0.142.
In the case of ATGTAGAA, the “PBM E-score” value is reported as 0.43.
For ACTTGTGA, the “PBM E-score” value was 0.148.
With AAATAACA the “PBM E-score” value was 0.316.
In the case of ATTGTACC, the “PBM E-score” value is reported as 0.0764.
TGATGCAA was tested, and the “PBM E-score” value was 0.0282.
GCATGACC was tested, and the “PBM E-score” value was -0.191.
With AGGGGCCG the “PBM E-score” value was -0.365.
In the case of GTGCGTAA, the “PBM E-score” value is reported as 0.406.
With CAGCTACC the “PBM E-score” value was -0.168.
ACAACACC was tested, and the “PBM E-score” value was 0.182.
In the case of GGGTGTAA, the “PBM E-score” value is reported as 0.342.
With CTACACGC the “PBM E-score” value was 0.428.

From the supplement of paper PMC3334620
